Rows were chosen to be rich in hits. Some 3.7% of all compounds tested hit in one or more screens of this group.
p53 reactivator = qHTS assay for re-activators of p53 using a Luc reporter; H1299 p53-A138V BP100-luciferase reporter, luminescence, 24 h; AID 504706, 2011; 0.063% of 320,000 active; Potency, µM (doses to about 92.2 µM), for inactives: at the top dose activity change, positive = activation, hits mostly activators; further: potency means the concentration at half of the fitted maximal effect; % of control where 0% means no effect; nearly all actives have a fitted effect of over 45% in size
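p53-null H1299 cells stably carrying temperature-sensitive p53-A138V and a BP100-luciferase reporter were pinned with compounds (4-point, 1:5 series) and held 24 hrs at 37 deg C. Luminescence was read 10 min after detection reagent.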
miR-21 reporter = qHTS Assay for Modulators of miRNAs and/orActivators of miR-21; Potency, µM (highest dose often 38.3 µM), for inactives: at the top dose activity change, positive = activation, most hits filed as activators; AID 2288, 2010; HeLa miR-21 FLuc reporter, luciferase, 48 h; 340,000 tested, under 10 active;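 further: % of control where 0% means no effect; miR-21 action dims this reporter so a rising signal means less miR-21 action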
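HeLa miR-21-FLuc reporter line, endogenous miR-21; 2000 cells/well in DMEM/10% FBS; compound titration up to ~40uM final, 48 h, 37 degree Celsius; luciferase detection reagent, 15 min lysis, CCD luminescence.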
A549 viability = Nrf2 qHTS screen for inhibitors: counterscreen for cytotoxicity; 0.16% of 390,000 active; Potency, µM (top dose mostly 46 µM), without a hit: top-dose activity change, negative = cytotoxicity, usual class: inhibitors; A549 ARE-Fluc cells, CellTiter-Fluor viability, 18-24 h; further: potency means the concentration at half of the fitted maximal effect; on the % scale 0 is the no-effect control and ±100 the full control effect
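Cytotoxicity counterscreen: CellTiter-Fluor fluorescence was measured in A549 ARE_Fluc cells after 18-24 h of compound exposure in a concentration series. The subsequent BugLite luminescent read reports ARE-luciferase activity.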
ClpP mod = qHTS Assay for Activators of ClpP; purified B. subtilis ClpP, FRET peptide cleavage, 20 min; AID 651965, 2013; Potency, µM (series often up to 57.5 µM), for inactives: at the highest dose activity change, negative = active; 1.9% of 340,000 active; active means well fitted falling curve with a large enough effect; inconclusive means small, poorly fitted or top-dose-only effect; inactive means no such curve, though single readings can be large or run the other way; further: potency means the concentration at half of the fitted maximal effect; the source files actives as falling curves though it sought activators and does not explain the sign; nearly all actives have a fitted effect of over 65% in size
Target sequence (P80244 whole entry, looked up): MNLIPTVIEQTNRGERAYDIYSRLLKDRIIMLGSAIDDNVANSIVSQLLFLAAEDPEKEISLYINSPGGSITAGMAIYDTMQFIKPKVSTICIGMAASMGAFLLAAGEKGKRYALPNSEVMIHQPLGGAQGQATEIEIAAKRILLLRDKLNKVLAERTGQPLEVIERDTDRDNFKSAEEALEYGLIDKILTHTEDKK
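Purified B. subtilis ClpP, 10 microg/mL final in Tris/HCl pH8 with KCl, BSA, glycerol and Tween-20, cleaved an Abz/nitrotyrosine-quenched decapeptide. Fluorescence (ex 320, em 430) was read at 0 and 20 min at room temperature. Delta was normalized to 5.8 microM ADEP and DMSO/no-enzyme controls.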
Nrf2 ARE act = qHTS of Nrf2 Activators. 0.31% of 410,000 active. AREc32 ARE-luciferase reporter (MCF7-derived line), luminescence, 24 h. Potency, µM (series often up to 46.1 µM), for inactives: at the top dose activation, most hits filed as activators. AID 624171, 2012; further: potency means the concentration at half of the fitted maximal effect; % of control where 0% means no effect; nearly all actives have a fitted effect of over 65% in size
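AREc32_Fluc, 1000 cells/well, OPTI-MEM + 5% FBS, o/n 37 deg C 5% CO2; 23 nL cpd by pin tool, 24 hr; Steady-Glo 30 min RT, luminescence.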
Nrf2 inh = Nrf2 qHTS screen for inhibitors | 2.1% of 360,000 active | Potency, µM (series often up to 46 µM), for the others: at the top dose activity change, negative = inhibition, most hits filed as inhibitors | A549 ARE-Fluc reporter, luciferase luminescence, 18-24 h; further: potency means the concentration at half of the fitted maximal effect; on the % scale 0 is the no-effect control and ±100 the full control effect; nearly all actives have a fitted effect of over 60% in size
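Reporter: ARE-Fluc in A549. Exposure: 18-24 h, 37 °C, 5% CO2, 5% FBS OPTI-MEM. Readouts: fluorescent cytotoxicity (CellTiter-Fluor), then luminescent Nrf2 signal after BugLite.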
* hit, by the source's call; u = inconclusive; x = not tested or not shown; ! = a repeat was not active. Unless noted, the call rests on the fitted dose curve; in most records, active means well fitted curve in the direction sought with a large enough effect; inconclusive means small, poorly fitted or top-dose-only effect, or another doubt; inactive means no such curve, though single readings can be large; an effect the other way counts as inactive or inconclusive.

SMILES	p53 reactivator	miR-21 reporter	A549 viability	ClpP mod	Nrf2 ARE act	Nrf2 inh
COc1ccc(Br)cc1CNC(=O)CCCn1c(=O)c2cccn2c2ccccc21	x	2.0%	-1.2%	u	5.5%	u
O=S(=O)(c1ccccc1)c1nc(-c2cccs2)oc1NCC1CCCO1 (stereo not given)	-8.1%	-0.7%	14.1%	25.1µM*	0.3%	u
COc1ccc(CNC(=O)c2[nH]c(C)c(C(C)=O)c2C)cc1	6.0%	-8.4%	-3.7%	x	4.0%	3.9%
Cc1sc(NC(=O)Cc2ccc3c(c2)OCO3)nc1-c1ccc2c(c1)CCN2C(=O)c1ccccc1F	u	-28.5%	1.5%	-5.3%	3.2%	u
CC(C)C[C@H]1CN([C@@H](Cc2ccccc2)CN2CCC[C@H]2CN2C(=O)C(=O)NC[C@@H]2Cc2ccccc2)C(=O)C(=O)N1CCc1ccccc1	x	x	x	-0.9%	-3.3%	x
COc1ccccc1C1C=C(c2ccc(Cl)cc2)Nc2nc(-c3ccc(Cl)cc3)nn21 (stereo not given)	x	u	-0.5%	-8.4%	-0.1%	u
COCCn1c(=NC(=O)c2ccc3c(c2)OCCO3)sc2cc(S(N)(=O)=O)ccc21	13.0%	-2.7%	-14.4%	u	-1.0%	13µM*
Cc1cc(Br)c(S(=O)(=O)NCc2ccncc2)cc1C	x	9.7%	-19.1%	-4.8%	-0.1%	3.66µM*
O=C(COc1cccc(NC(=O)c2cccc([N+](=O)[O-])c2)c1)c1ccc(Br)cc1	5.9%	u	u	-21.7%	0.3%	20.6µM*
CCc1nnc(NC(=O)c2nc(S(=O)(=O)Cc3ccc(C)cc3)ncc2Cl)s1	-27.5%	u	u	-1.2%	2.3%	20.6µM*!
O=C(COC(=O)c1n[nH]c2ccccc12)NC(=O)NCc1ccco1	8.3%	-5.2%	-7.3%	31.6µM*	16.4%	-1.6%
Cc1ccc(S(=O)(=O)c2nnn3c2nc(N2CCCCC2)c2sccc23)cc1	x	-20.2%	-1.8%	-5.9%	-0.8%	-2.5%
CCc1nnc(NC(=O)c2nc(S(=O)(=O)Cc3cccc(C)c3)ncc2Cl)s1	-37.5%	u	u	1.2%	-2.5%	23.1µM*
Cc1ccc2oc(C(Cl)(Cl)Cl)cc(=O)c2c1	9.7%	24.1%	u	-0.7%	22.4µM*	0.5%
CCOC(=O)C1CCN(S(=O)(=O)c2ccc(NC(=O)OC)cc2)CC1	8.0%	1.9%	u	-3.5%	-0.1%	u
Cn1nnc2c(NCc3ccco3)nccc21	1.9%	-1.2%	-2.1%	15.8µM*	2.5%	15.7%
CCN(CCNCC(O)COc1ccccc1C(C)C)c1cccc(C)c1 (stereo not given)	-11.1%	u	-6.8%	x	-1.7%	5.2%
N#Cc1ccccc1NC(=O)c1ccccc1OCC(=O)NCc1ccco1	-1.7%	-3.7%	9.6%	-1.3%	11.2µM*	0.1%
CC(C)C(=O)Nc1cccc(S(=O)(=O)c2cccc(NC(=O)C(C)C)c2)c1	-10.8%	12.2%	-17.2%	-3.0%	1.6%	20.6µM*
O=c1c2cc([N+](=O)[O-])cc([N+](=O)[O-])c2[nH]n1-c1ccccc1	-0.7%	-2.0%	16.4µM*	x	3.0%	2.4%
Cc1ccc2cc3c(NC(=O)c4ccco4)nn(C)c3nc2c1	2.2%	11.6%	2.3%	-19.0%	3.16µM*	u
CS(=O)(=O)c1ccc(-c2csc(C(O)c3cccc(Cl)c3)n2)cc1 (stereo not given)	x	x	x	-12.5%	4.3%	x
CCOc1ccc(C2=NC(c3cccs3)=Nc3ccc(CC)cc3N2)cc1OCC	x	-4.2%	-9.4%	1.4%	6.1%	u
CSc1ccc(S(=O)(=O)NCC(=O)OCC(=O)N(Cc2ccccc2)C(C)C)cc1[N+](=O)[O-]	4.7%	x	-3.3%	x	2.1%	-11.9%
O=C1Nc2ccccc2/C1=N/N=C/c1cccc(O)c1	10.4%	-3.5%	-4.5%	x	23.8%	-2.6%
SMILES	p53 reactivator	miR-21 reporter	A549 viability	ClpP mod	Nrf2 ARE act	Nrf2 inh
O=C(CN1CCN(c2ccccn2)CC1)Nc1cccc(S(=O)(=O)N2CCCC2)c1	-1.5%	5.2%	-4.4%	-11.2%	-0.8%	11.6µM*
CC(C)c1nc2oc3c(NCc4cccnc4)ncnc3c2c2c1CCC2	-0.6%	-12.9%	8.8%	14.1µM*	-0.6%	3.8%
c1ccc2c(c1)[nH]c1c(N3CCN(C4CCCCC4)CC3)ncnc12	-17.0%	-1.8%	u	31.6µM*	5.3%	-19.9%
COc1cccc(Cn2c(=O)n(-c3cc(C)cc(C)c3)c(=O)c3oc4ccccc4c32)c1	x	1.7%	-6.7%	35.5µM*	3.1%	-17.2%
CSc1ncc(C(=O)NCc2ccc(C)cc2)c(C)n1	x	-4.1%	5.8%	-0.1%	-0.8%	-19.0%
CC(C)(C)Nc1ncnc2sc(-c3ccccc3)cc12	13.7%	12.1%	u	3.9%	0.6%	11.6µM*
CCOc1ccccc1OCC(=O)Nc1ccc(Cl)cc1Cl	-3.0%	-1.3%	-7.1%	0.4%	3.0%	-4.7%
CCN(CC)S(=O)(=O)c1ccc2c(c1)N(CC(=O)Nc1ccc(F)cc1)C(=O)CO2	x	3.1%	-14.7%	-3.8%	0.1%	-8.5%
CCOc1ccccc1C(=O)Nc1cccc(-c2nc3ccccc3s2)c1	x	-27.1%	3.3%	3.6%	21.5%	2.2%
CCOc1ccccc1C(=O)N(Cc1cccs1)c1ccc(Cl)cc1	x	16.6%	-4.0%	0.5%	8.7%	-27.6%
CCOc1ccc(C2C=C(c3cccc(OC)c3)Nc3nnnn32)cc1 (stereo not given)	x	-21.1%	-3.2%	-11.4%	5.8%	7.1%
COC(=O)c1cccc(NC(=O)C2CCN(S(=O)(=O)Cc3ccccc3)CC2)c1C	x	-0.6%	12.4%	0.1%	-0.2%	8.8%
CN(C)c1ccc(NC(=O)CN2C(=O)c3ccccc3Sc3ccc(C(=O)N4CCCC4)cc32)cc1	x	-2.0%	-4.3%	0.5%	10.0%	x
Cc1ccc2nc(N3CCN(c4cccc(C)c4C)CC3)c3nncn3c2c1	x	3.8%	1.6%	-4.4%	0.0%	25.5%
CCN(C(=O)CN1C(=O)S/C(=C\c2cccc(Cl)c2)C1=O)C1CCS(=O)(=O)C1 (stereo not given)	-1.1%	7.1%	0.4%	0.3%	11.2µM*	-15.9%
O=[N+]([O-])c1cccc(-c2cc(C(F)(F)F)n3nc(-c4ccccc4)cc3n2)c1	-1.9%	5.9%	-1.4%	-0.1%	-0.4%	0.6%
COc1cc2[nH]c3c(=O)n(CCN(C(C)C)C(C)C)cnc3c2cc1OC	u	-0.6%	-8.8%	28.2µM*	-0.9%	10.0%

Bioassay records: PubChem, National Center for Advancing Translational Sciences (NCATS)
